Among the data in the supplement of paper PMC6555819 are PBM binding z-score values, retold here.

The first experiment has as its system RARg homodimer (NR concentration 270 nM). Description: PBM binding z-score (relative to random genomic background probes); higher = stronger binding; sequences stand for … in GC…GCGATTGACAGCGTAGAATGAAGG
In a few lines: (§1)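 Binding z-scores take random background probes as their reference. They come from custom Agilent 4×180K protein-binding microarrays incubated 1 h with ligand-free nuclear receptor dimers, with antibodies against each partner (one per run) detecting binding. Scanned fluorescence was regression-normalized.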
For the sequence ACAGACAGGTGATGAAGGTAACTCAAGCTATCAT, the PBM binding z-score was determined as 0.537. TCTGCTAGGCCAACGATGGTCAGCTAATCTGCTA came in with a PBM binding z-score of 0.329. GTACCAAGGTGAATAGGTCGTTGACGAGTAGGCG showed a PBM binding z-score of 1.53. As to TCAGACAGGTGAAGTTAACTCAGGTACGCAGTCG, the PBM binding z-score is 0.629. As to GATACAGGGACAAGGCCAGAGTACGCGTATTGAT, the PBM binding z-score was determined as 1.06.

In turn, ATCCCTAGGTAAGACTCAGTTCAGTGAAGAACGC gave a PBM binding z-score of -0.0617. CCGACTGGGGCAAGGTTACGATAACGCACAGCCA: the PBM binding z-score is 1.56. In turn, TAGCCTAGGTGATGCGGGCCAGTATAGTGTCGGC displayed a PBM binding z-score of -0.372. The same measure, in the same setting: the same measure for ATCGAAAGCTCGACGAGGTGAGTATACACCGTTT: 0.303. Still for that read-out and setting: the same measure for GCGACTGGGGCATAGCAGGTTACCATAAGGTTGG: 0.629; for TCTAGCAGGCCAGAGGGTCACTCATGAGGTACGG: 2.22. As to CCTGATAGGTCAATGGTCAGCTAAAGCAGCTCGC, the PBM binding z-score stood at 4.89. CCTACTGGGCCATTCGGAGGTCATTGATCATATG had a PBM binding z-score of 2.55.

TGATATAGGTAAAAGGTGAAAGTCGGTGTGGTAA registered a PBM binding z-score of 1.13. The same measure, in the same setting: the same measure for CGTCCAAGGTCAGCAGGTCTGTGAAAGCGACGTG: 6.07.

With ACTAGCAGGCCAAGTTTGGGTCTCTCAAACAAAG, the PBM binding z-score was -0.0296. In turn, TCTTGTAGATCAAAGGTTAAGAATGCCGAAGCCT gave a PBM binding z-score of 0.719.

The test system of the next experiment is RXRa DBDmut IVT, anti-RXR (DBD mutation: RXRa K156A/R161A, NR concentration 90 nM). The description is as above. In a few lines:
as §1
The sequence ACTCAGAGGACAAAGGTCAGAGCTACGCCAGTGA had a PBM binding z-score of 1.84. CGTCCAAGGTCAAAGCTCAGTGAAGAGATGACGG: the PBM binding z-score was determined as 3.56. On to CCTACTGGGCCAGTCAGAGGTCATTGATCATATG, for which the PBM binding z-score was 0.705.

In turn, CCTACTGGGCCATCAGGTCTTTGATATCAACGTT had a PBM binding z-score of -0.126. ACTATTAGTTGATTTAGGGCAACCGATACGACGC returned a PBM binding z-score of 1.2. With CCTCGGAGGACAGAAGGTTAGAGCTGTCCGCTTT, the PBM binding z-score is -0.0367. Still for that read-out and setting: the same measure for CAGCCTAGGTCAGGGCCAGTGTAGGAGGAACGTT: -0.674; for GCTTACGGGTCAAAGGTTTTAGCATGAATAGAAT: 2.2; for ATAGAAAGGTCGACGAGGTGAGTATACACCGTTT: 1.03. For TCTAGTTGGTCAAAGGTCACACAATCGAAATGCG, the PBM binding z-score is 1.98.

CCTACTGGGCCAAAGGTCATCGATTCCAATGCTC: the PBM binding z-score worked out at 0.987. Sequence CAAACTAGGTCACAGAGGTCAAAGTGCGTGCGTA showed a PBM binding z-score of 3.65. CGTCCAAGGTCAATGCTAGGTCAGCGAAAGCATT gave a PBM binding z-score of 3.47. The sequence CCTACTGGCCCATTCAGAGGTCATTGATCATATG displayed a PBM binding z-score of 0.948.

The sequence ATCGAACGGTCGAAGGTGAGTATACCCACCCGAA displayed a PBM binding z-score of -1.05. With CAAACTAGGTCACCGGAAGGTTAAAGTCCGCATG, the PBM binding z-score worked out at 2.08. For ATCTCTAGGTAAAGTTCAGTGGAAGATCGATAGA, the PBM binding z-score came to 1.74.

On to ATCTCTAGCTAAAAGTTCAGTGAATCCCGAGGAT, for which the PBM binding z-score is 0.736. Still for that read-out and setting: the same measure for CCTTACGGCTCACTCCAGGTTATAGCATCGGAGT: 0.487. In turn, AGAATGAGGTTAAGATCAGGGAAACAGAATACAT registered a PBM binding z-score of 0.973. The sequence AGAATGAGCTTAAGATCAGGGAAACAGAATACAT came in with a PBM binding z-score of -0.641. Turning to GCAGACAGGTGAAACGCAGGTAACTCTGGGTGGC, the PBM binding z-score was -0.652.

Take ACAGACAGGTGATGAAGGTAACTCAAGCTATCAT: the PBM binding z-score was -0.0436. For TCTGCTAGGCCAACGATGGTCAGCTAATCTGCTA, the PBM binding z-score was -0.26. Consider GTACCAAGGTGAATAGGTCGTTGACGAGTAGGCG, for which the PBM binding z-score is -0.0525. TCAGACAGGTGAAGTTAACTCAGGTACGCAGTCG came in with a PBM binding z-score of 1.33. Same read-out and setting: the same measure for GATACAGGGACAAGGCCAGAGTACGCGTATTGAT: -0.24; for ATCCCTAGGTAAGACTCAGTTCAGTGAAGAACGC: 0.567; for CCGACTGGGGCAAGGTTACGATAACGCACAGCCA: -0.192.

On to TAGCCTAGGTGATGCGGGCCAGTATAGTGTCGGC, for which the PBM binding z-score was -1.62. ATCGAAAGCTCGACGAGGTGAGTATACACCGTTT: the PBM binding z-score is -0.125. Consider GCGACTGGGGCATAGCAGGTTACCATAAGGTTGG, for which the PBM binding z-score was -0.432. On the same count and under the same terms, for TCTAGCAGGCCAGAGGGTCACTCATGAGGTACGG the value was -0.0474; for CCTGATAGGTCAATGGTCAGCTAAAGCAGCTCGC, 1.32; for CCTACTGGGCCATTCGGAGGTCATTGATCATATG, 0.347. In turn, TGATATAGGTAAAAGGTGAAAGTCGGTGTGGTAA yielded a PBM binding z-score of -0.0828. The sequence CGTCCAAGGTCAGCAGGTCTGTGAAAGCGACGTG returned a PBM binding z-score of 2.62. The sequence ACTAGCAGGCCAAGTTTGGGTCTCTCAAACAAAG displayed a PBM binding z-score of -0.0597.

TCTTGTAGATCAAAGGTTAAGAATGCCGAAGCCT displayed a PBM binding z-score of 0.824.
